Results filed as inconclusive are left out. The source made the active and inactive calls. Rule for the calls: active = hit-call score of the fitted dose curve at least 0.9, where 1 is the maximum; inconclusive = response in the unintended direction; inactive = score below 0.9.
Key:
[1] = test system: guinea pig Histamine Receptor (H2), gene 100729734; experiment: NVS_GPCR_gH2: NovaScreen (NVS) G Protein-Coupled Receptor Assay for guinea pig Histamine Receptor (H2) (AID 2283342)
Procedure, shortened: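 Radioligand displacement on guinea pig striatal membranes, 1 h after dosing, filter-based scintillation counting; loss of signal versus DMSO. Single-point screen at 25 uM in duplicate, then concentration-response up to 50 uM.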

[2] = target: bovine Estrogen Receptor (ER), ESR1 (gene 407238) (UniProt P49884); experiment: NVS_NR_bER: NovaScreen (NVS) Nuclear Receptor Binding Assay for bovine Estrogen Receptor (ER) (AID 2283345);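 note: actives lower the bound radioligand count which means they displace the ER ligand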
bovine Estrogen Receptor (ER), ESR1 (gene 407238), sequence (P49884 whole entry, looked up): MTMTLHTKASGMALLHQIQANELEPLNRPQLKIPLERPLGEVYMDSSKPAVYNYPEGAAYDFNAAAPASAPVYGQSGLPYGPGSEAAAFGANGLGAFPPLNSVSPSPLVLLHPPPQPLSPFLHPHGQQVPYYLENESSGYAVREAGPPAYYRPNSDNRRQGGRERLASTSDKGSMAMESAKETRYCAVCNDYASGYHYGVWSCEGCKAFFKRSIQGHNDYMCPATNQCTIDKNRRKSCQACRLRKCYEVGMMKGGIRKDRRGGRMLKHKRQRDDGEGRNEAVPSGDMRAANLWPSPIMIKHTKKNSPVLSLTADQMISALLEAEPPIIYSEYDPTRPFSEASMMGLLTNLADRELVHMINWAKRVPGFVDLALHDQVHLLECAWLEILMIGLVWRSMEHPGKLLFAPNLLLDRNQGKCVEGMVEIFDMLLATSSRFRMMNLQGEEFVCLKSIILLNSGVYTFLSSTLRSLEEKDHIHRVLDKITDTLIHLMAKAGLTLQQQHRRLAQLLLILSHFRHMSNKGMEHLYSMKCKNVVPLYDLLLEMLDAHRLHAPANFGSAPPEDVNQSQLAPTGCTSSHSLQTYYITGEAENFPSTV
Procedure, shortened: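 Displacement of a radioligand from estrogen receptor in bovine uterine membrane preparations; scintillation signal taken at 18 hours, DMSO as baseline. Single-concentration duplicates (25 uM) preceded concentration-response follow-up of actives.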

[3] = target: chimpanzee Androgen Receptor (AR), AR (gene 747460) (UniProt O97775); experiment: NVS_NR_cAR: NovaScreen (NVS) Nuclear Receptor Binding Assay for chimpanzee Androgen Receptor (AR) (AID 2283346);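 note: radioligand displacement from AR measured by scintillation counting in a cell-free assay; a loss of bound radioligand signal versus DMSO counts as binding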
chimpanzee Androgen Receptor (AR), AR (gene 747460), sequence (O97775 whole entry, looked up): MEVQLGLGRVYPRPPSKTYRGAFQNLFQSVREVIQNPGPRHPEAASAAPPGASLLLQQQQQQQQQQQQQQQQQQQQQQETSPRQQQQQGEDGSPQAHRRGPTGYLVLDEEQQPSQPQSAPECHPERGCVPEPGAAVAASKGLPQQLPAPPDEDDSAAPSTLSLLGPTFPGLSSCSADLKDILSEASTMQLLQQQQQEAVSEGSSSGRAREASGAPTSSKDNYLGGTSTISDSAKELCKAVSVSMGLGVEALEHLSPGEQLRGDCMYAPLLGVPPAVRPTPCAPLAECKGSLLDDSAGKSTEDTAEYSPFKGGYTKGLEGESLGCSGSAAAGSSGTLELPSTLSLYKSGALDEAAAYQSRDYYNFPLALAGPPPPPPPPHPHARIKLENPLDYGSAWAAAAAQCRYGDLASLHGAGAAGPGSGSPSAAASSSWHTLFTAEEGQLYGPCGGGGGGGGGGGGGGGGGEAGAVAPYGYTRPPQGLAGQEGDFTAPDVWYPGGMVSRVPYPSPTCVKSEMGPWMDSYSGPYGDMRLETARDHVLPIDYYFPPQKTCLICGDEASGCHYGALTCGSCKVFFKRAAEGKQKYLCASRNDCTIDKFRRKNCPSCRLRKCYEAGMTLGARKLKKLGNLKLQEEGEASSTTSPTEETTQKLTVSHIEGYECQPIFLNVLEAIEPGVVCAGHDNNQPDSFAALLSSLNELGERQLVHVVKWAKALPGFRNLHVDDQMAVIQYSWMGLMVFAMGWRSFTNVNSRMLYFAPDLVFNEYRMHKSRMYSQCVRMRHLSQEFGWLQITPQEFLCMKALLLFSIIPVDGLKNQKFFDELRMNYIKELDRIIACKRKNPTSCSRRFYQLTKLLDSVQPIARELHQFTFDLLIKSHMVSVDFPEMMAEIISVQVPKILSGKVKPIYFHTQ
Procedure, shortened: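 Cell-free competition binding with insect-cell (Sf9/Sf21) extracted chimpanzee AR; scintillation signal from lysate at 72 h. Screened in duplicate at 25 uM, then concentration-response for actives; fitting relative to DMSO.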

[4] = target: Estrogen receptor (Homo sapiens) (UniProt P03372); experiment: NVS_NR_hER: NovaScreen (NVS) Nuclear Receptor Binding Assay for human Estrogen Receptor (ER) (AID 2283348)
Estrogen receptor (Homo sapiens), sequence (P03372 whole entry, looked up, the tested form may be a part): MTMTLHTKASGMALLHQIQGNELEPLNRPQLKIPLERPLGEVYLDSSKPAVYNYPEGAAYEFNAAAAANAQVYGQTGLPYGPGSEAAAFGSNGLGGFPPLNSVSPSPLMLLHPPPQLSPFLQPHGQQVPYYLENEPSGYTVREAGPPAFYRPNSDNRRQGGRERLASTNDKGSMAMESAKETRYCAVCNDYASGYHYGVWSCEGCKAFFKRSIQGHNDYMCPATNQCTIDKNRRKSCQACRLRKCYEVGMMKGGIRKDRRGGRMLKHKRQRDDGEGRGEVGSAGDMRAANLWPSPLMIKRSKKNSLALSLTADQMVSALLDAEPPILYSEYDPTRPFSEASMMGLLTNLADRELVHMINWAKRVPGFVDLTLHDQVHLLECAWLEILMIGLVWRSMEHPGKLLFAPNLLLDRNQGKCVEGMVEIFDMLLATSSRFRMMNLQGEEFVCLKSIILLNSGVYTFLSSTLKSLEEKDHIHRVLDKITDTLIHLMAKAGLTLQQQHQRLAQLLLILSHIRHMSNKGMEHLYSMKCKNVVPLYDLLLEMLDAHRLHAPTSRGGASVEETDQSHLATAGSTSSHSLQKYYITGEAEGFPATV
Procedure, shortened: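 Scintillation signal from bound radioligand was measured 18 hours after chemical addition to cell-free MCF7 protein extracts, with DMSO as baseline. Activity was scored as signal loss; compounds ran first at 25 uM in duplicate.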

[5] = target: Estrogen receptor (Homo sapiens) (UniProt P03372); experiment: OT_ER_ERaERa_1440: Odyssey Thera (OT) 24-hour HEK293T Protein-Complementation Assay for Estrogen Receptor-alpha/-alpha Homodimer (AID 2283349);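 note: hits raise fluorescence above DMSO for agonists and antagonists alike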
Procedure, shortened: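 Protein-fragment complementation between two human ERα ligand-binding domains (aa 310-547) in stably transfected HEK293T cells was monitored after 24 h treatment, using fluorescence intensity relative to vehicle controls.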

[6] = target: Bile acid receptor (Homo sapiens) (UniProt Q96RI1); experiment: NVS_NR_hFXR_Antagonist: NovaScreen (NVS) Nuclear Receptor Binding Assay for human Farnesoid X Receptor Antagonism (FXR) (AID 2283350)
Procedure, shortened: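 Cell-free TR-FRET ligand-binding read-out on human FXR (NR1H4) in antagonist mode, measured 1 h after dosing. Primary screen in duplicate at 25 uM, actives retested in concentration series; signal loss scored versus DMSO.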

[7] = target: Estrogen receptor (Homo sapiens) (UniProt P03372); experiment: OT_ER_ERaERa_0480: Odyssey Thera (OT) 8-hour HEK293T Protein-Complementation Assay for Estrogen Receptor-alpha/-alpha Homodimer (AID 2283351);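 note: rise in fluorescence from reassembled reporter fragments on ERα LBD homodimer in nucleus or whole cell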
Procedure, shortened: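 The readout is complementation of fragments fused to the human ER alpha ligand-binding domain (aa 310-547), stably expressed in HEK293T cells. After 8 h of exposure, the increase in nuclear/cytoplasmic fluorescence was measured by laser scanning cytometry and fitted relative to DMSO.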

[8] = target: T1, Estrogen receptor (Homo sapiens) + Estrogen receptor beta (Homo sapiens) (UniProt P03372+Q92731); experiment: OT_ER_ERaERb_1440: Odyssey Thera (OT) 24-hour HEK293T Protein-Complementation Assay for Estrogen Receptor-alpha/-beta Homodimer (AID 2283356);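 note: heteromer of ER alpha and ER beta binding domains; hits raise reporter fluorescence and both agonists and antagonists give an increase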
T1 sequence (P03372 whole entry, looked up, the tested form may be a part): as above
T1 sequence (Q92731 whole entry, looked up, the tested form may be a part): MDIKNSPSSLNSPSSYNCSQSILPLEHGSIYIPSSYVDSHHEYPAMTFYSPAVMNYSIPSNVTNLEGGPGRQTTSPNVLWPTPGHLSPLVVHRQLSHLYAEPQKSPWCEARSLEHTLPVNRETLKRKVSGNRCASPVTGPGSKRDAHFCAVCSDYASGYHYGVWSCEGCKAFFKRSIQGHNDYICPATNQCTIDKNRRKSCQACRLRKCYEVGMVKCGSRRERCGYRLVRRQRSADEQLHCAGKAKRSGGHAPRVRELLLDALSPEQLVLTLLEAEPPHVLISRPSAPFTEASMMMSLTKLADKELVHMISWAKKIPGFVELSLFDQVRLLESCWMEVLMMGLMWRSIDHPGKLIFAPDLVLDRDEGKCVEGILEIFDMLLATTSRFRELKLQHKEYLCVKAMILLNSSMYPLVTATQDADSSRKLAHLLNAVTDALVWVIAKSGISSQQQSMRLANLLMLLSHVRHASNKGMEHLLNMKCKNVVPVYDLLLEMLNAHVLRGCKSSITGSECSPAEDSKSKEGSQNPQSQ
Procedure, shortened: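 Stable HEK293T PCA line, ERα LBD 310-547 + ERβ LBD 263-489 fused to reporter fragments; 24 h treatment; fluorescence read by laser scanning cytometry; positive fitting direction relative to DMSO.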

[9] = target: Estrogen receptor beta (Homo sapiens) (UniProt Q92731); experiment: OT_ER_ERbERb_0480: Odyssey Thera (OT) 8-hour HEK293T Protein-Complementation Assay for Estrogen Receptor-beta/-beta Homodimer (AID 2283357);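 note: active means signal gain over DMSO baseline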
Estrogen receptor beta (Homo sapiens), sequence (Q92731 whole entry, looked up, the tested form may be a part): as above
Procedure, shortened: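 Cells (HEK293T, stable ER-beta LBD PCA pair) are treated 8 hours, fixed and Draq5-stained; signal is fluorescence intensity increase relative to vehicle, fitted in the gain direction.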

[10] = target: T1, Estrogen receptor (Homo sapiens) + Estrogen receptor beta (Homo sapiens); experiment: OT_ER_ERaERb_0480: Odyssey Thera (OT) 8-hour HEK293T Protein-Complementation Assay for Estrogen Receptor-alpha/-beta Heterodimer (AID 2283352)
Procedure, shortened: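 Compound added to HEK293T cells carrying split-reporter-tagged ER-alpha and ER-beta LBDs, incubated 8 hours, then imaged by laser scanning cytometer. Signal rise in nucleus, or nucleus and cytoplasm, over vehicle was fitted in the positive direction.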

[11] = target: human Peroxisome Proliferator-activated Receptor alpha (PPARa), PPARA (gene 5465) (UniProt Q07869); experiment: NVS_NR_hPPARa: NovaScreen (NVS) Nuclear Receptor Binding Assay for human Peroxisome Proliferator-activated Receptor alpha (PPARa) (AID 2283359);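 note: activity means loss of TR-FRET signal versus DMSO baseline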
Procedure, shortened: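 Chemicals were first screened in duplicate at 25 uM, and active ones were retested across concentration series. Binding was monitored by TR-FRET one hour after dosing, with decreased signal against DMSO counted as activity.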

[12] = target: Androgen Receptor/SRC-1 Co-activator, AR (gene 367) (UniProt P10275); experiment: OT_AR_ARSRC1_0480: Odyssey Thera (OT) 8-hour HEK293T Protein-Complementation Assay for Androgen Receptor/SRC-1 Co-activator (AID 2283354);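 note: hits raise the complementation signal above DMSO so AC50 marks enhancers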
Androgen Receptor/SRC-1 Co-activator, AR (gene 367), sequence (P10275 whole entry, looked up, the tested form may be a part): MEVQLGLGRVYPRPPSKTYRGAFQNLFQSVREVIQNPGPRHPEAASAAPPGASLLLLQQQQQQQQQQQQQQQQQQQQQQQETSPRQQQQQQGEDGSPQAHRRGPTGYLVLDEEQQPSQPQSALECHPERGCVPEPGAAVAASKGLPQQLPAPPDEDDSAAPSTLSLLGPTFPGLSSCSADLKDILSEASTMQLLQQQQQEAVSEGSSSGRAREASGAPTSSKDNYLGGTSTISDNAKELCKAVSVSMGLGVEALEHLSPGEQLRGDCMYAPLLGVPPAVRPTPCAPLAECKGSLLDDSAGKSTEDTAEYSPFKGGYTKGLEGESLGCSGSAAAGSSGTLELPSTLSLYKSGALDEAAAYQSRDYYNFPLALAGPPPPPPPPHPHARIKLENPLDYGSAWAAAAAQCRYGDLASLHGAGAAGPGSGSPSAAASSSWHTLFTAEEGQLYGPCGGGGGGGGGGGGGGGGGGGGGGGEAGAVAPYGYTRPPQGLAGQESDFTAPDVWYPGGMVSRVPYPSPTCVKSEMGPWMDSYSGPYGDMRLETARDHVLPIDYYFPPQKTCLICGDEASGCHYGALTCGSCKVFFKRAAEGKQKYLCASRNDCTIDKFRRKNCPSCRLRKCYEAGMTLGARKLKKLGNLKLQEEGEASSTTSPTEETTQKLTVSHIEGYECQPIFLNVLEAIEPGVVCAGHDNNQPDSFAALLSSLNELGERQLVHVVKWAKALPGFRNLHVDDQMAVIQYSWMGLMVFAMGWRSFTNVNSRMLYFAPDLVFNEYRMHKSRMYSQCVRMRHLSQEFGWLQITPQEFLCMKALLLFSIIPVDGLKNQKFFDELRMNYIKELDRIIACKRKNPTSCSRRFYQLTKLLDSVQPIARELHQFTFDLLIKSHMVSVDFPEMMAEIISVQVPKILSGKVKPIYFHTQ
Procedure, shortened: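 Measures AR/SRC-1 binding by Venus YFP fragment complementation in HEK293T stable lines at 8 h post-dose. Imaging quantifies the 488nm nucleus/cytoplasm ratio in ≥400 cells; DMSO defines baseline.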

[13] = test system: NCBI gene 100848466; experiment: NVS_NR_bPR: NovaScreen (NVS) Nuclear Receptor Binding Assay for bovine Progextron Receptor (PR) (AID 2283343);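 for AC50: actives lower bound radioligand signal below DMSO meaning displacement of the label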
Procedure, shortened: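 Membranes from bovine uterus; radiolabelled ligand plus test chemical; 18 h; scintillation read-out. Activity = signal loss vs DMSO. Primary: 25 uM, duplicate; secondary: concentration series.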

[14] = target: rat Mineralocorticoid Receptor (MR), Nr3c2 (gene 25672) (UniProt P22199); experiment: NVS_NR_rMR: NovaScreen (NVS) Nuclear Receptor Binding Assay for rat Mineralocorticoid Receptor (MR) (AID 2283355)
Procedure, shortened: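 Adrenalectomized rat brain supernatant was dosed with test chemical, then radioligand binding was measured by scintillation counting at 24 h. Initial testing ran in duplicate at 25 uM, followed by concentration series for actives.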

[15] = target: human Constitutive Androstane Receptor (CAR), NR1I3 (gene 9970) (UniProt Q14994); experiment: NVS_NR_hCAR_Antagonist: NovaScreen (NVS) Nuclear Receptor Binding Assay for human Constitutive Androstane Receptor Antagonism (CAR) (AID 2283344)
human Constitutive Androstane Receptor (CAR), NR1I3 (gene 9970), sequence (Q14994 whole entry, looked up): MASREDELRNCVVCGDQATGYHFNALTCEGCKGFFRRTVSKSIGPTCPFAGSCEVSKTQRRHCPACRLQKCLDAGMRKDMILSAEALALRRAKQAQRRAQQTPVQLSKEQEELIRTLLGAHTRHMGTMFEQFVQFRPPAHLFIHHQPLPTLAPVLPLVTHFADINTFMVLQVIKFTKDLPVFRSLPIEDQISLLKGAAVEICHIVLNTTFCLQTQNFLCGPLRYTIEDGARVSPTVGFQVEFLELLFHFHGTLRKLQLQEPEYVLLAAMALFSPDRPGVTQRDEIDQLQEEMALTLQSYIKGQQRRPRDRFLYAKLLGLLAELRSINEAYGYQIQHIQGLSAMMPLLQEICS
Procedure, shortened: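 Cell-free TR-FRET binding read 1 h after dosing, antagonist mode; loss of signal versus DMSO baseline. Primary screen in duplicate at a single 25 uM; actives retested in concentration series.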

[16] = target: Androgen Receptor/SRC-1 Co-activator, AR (gene 367) (UniProt P10275); experiment: OT_AR_ARSRC1_0960: Odyssey Thera (OT) 16-hour HEK293T Protein-Complementation Assay for Androgen Receptor/SRC-1 Co-activator (AID 2283353);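 note: actives raise the signal above DMSO so potency reflects increased AR and SRC-1 complex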
Procedure, shortened: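 HEK293T cells stably expressing AR and SRC-1 fused to Venus YFP fragments, imaged 16 h after dosing. Nuclear/cytoplasmic fluorescence ratio at 488 nm from at least 400 cells per image; gain of signal relative to DMSO.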

[17] = target: rat Glycine Receptor, Strychnine-sensitive (GlyRStrySens), Glra1 (gene 25674) (UniProt P07727); experiment: NVS_LGIC_rGlyRStrySens: NovaScreen (NVS) Ligand-Gated Ion Channel Assay for rat Glycine Receptor, Strychnine-sensitive (GlyRStrySens) (AID 2283341)
Procedure, shortened: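 Radioligand displacement on rat spinal cord membranes, 1 hr, filter scintillation read-out. Single-concentration duplicate screen at 25 uM; chemicals meeting threshold (e.g., 30% inhibition) rerun in concentration-response up to 50 uM. Loss of binding fitted versus DMSO.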

[Cl-].[Cl-].[Hg+2]
AC50 [1]: 8.27 µM (active) | outcome [2]: inactive | outcome [3]: inactive | outcome [4]: inactive | outcome [5]: inactive | outcome [6]: inactive | outcome [7]: inactive | outcome [8]: inactive | outcome [9]: inactive

O=C(Oc1ccc(Br)cc1)N1CCN2CCC1CC2
outcome [5]: inactive | outcome [7]: inactive

O=C(N[C@H](c1ccccc1)[C@@H]1CN2CCC1CC2)c1c(Cl)ccc(C(F)(F)F)c1Cl
AC50 [1]: 3.16 µM (active) | outcome [9]: inactive

Cc1ccc([N+](=O)[O-])cc1
outcome [2]: inactive | outcome [5]: inactive | outcome [7]: inactive | outcome [10]: inactive | outcome [8]: inactive | outcome [9]: inactive

CC(C)COC(=O)c1ccccc1C(=O)OCC(C)C
outcome [2]: inactive | AC50 [5]: 46.5 µM (active) | AC50 [7]: 31.4 µM (active) | AC50 [10]: 17.2 µM (active) | AC50 [8]: 31.1 µM (active) | AC50 [9]: 25.9 µM (active) | outcome [11]: inactive

C[N+](C)(C)CC1CO1 (configuration not stated)
outcome [5]: inactive | outcome [7]: inactive | outcome [10]: inactive | outcome [12]: inactive | outcome [8]: inactive | outcome [9]: inactive

CN(C)[C@@H]1C(=O)C(C(N)=O)=C(O)[C@@]2(O)C(=O)C3=C(O)c4c(O)cccc4[C@@](C)(O)[C@H]3C[C@@H]12
outcome [13]: inactive | AC50 [3]: 37.4 µM (active)

CCC[CH2][Sn]([Cl])([CH2]CCC)[CH2]CCC
AC50 [1]: 3.05 µM (active) | AC50 [13]: 2.4 µM (active) | AC50 [3]: 7.19 µM (active) | outcome [4]: inactive | outcome [5]: inactive | outcome [7]: inactive | outcome [14]: inactive | AC50 [11]: 0.0235 µM (active)

COP(=S)(OC)SCN1C(=O)c2ccccc2C1=O
outcome [1]: inactive | outcome [9]: inactive

CCCCC(CC)COC(=O)c1ccc(C(=O)OCC(CC)CCCC)c(C(=O)OCC(CC)CCCC)c1 (configuration not stated)
AC50 [15]: 10.7 µM (active) | outcome [16]: inactive | outcome [12]: inactive

ClC1=C(Cl)[C@]2(Cl)[C@H]3[C@H]([C@@H]4C=C[C@H]3C4)[C@@]1(Cl)C2(Cl)Cl
outcome [4]: inactive | outcome [5]: inactive | outcome [7]: inactive

Nc1ccc(Cl)cc1N
AC50 [3]: 25 µM (active) | outcome [16]: inactive | outcome [12]: inactive

Nc1ccc(Cc2ccc(N)cc2)cc1
outcome [17]: inactive

Cn1cc(-c2ccccc2)c(=O)c(-c2cccc(C(F)(F)F)c2)c1
outcome [5]: inactive | outcome [7]: inactive

CC(C)(C)C(O)(CCc1ccc(Cl)cc1)Cn1cncn1 (configuration not stated)
AC50 [3]: 14.9 µM (active)
